In PubChem BioAssay (Tox21):
Where “and” joins values, the source holds several entries; their conditions need not be identical. Equal values may be shown once. Results filed as inconclusive are left out. Some structures have more than one record in an assay (separate samples or runs), and their calls can disagree. Calls of active or inactive are those of the source. Unless noted, the call rests on the fitted dose curve.

What was measured:
[1] = Nuclear factor erythroid 2-related factor 2/antioxidant responsive element (Nrf2/ARE) small molecule agonists: qHTS cell viability counter screen in human keratinocytes (AID 1919968; active means well fitted curve in the direction sought with a large enough effect in the repeat runs; an effect the other way counts as inactive or inconclusive; further: nearly all actives have a fitted effect of over 55% in size; further: potency means the concentration at half of the fitted maximal effect)
Method in brief: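 Fluorescence read-out from CellTiter-Fluor after 1 h at 37 C. Wells held HaCaT-derived ARE-luciferase reporter cells (1,500/well) treated 23 h with DMSO-dissolved compounds. Run in the same wells as the luciferase agonist read.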

[2] = Nuclear factor erythroid 2-related factor 2/antioxidant responsive element (Nrf2/ARE) small molecule agonists: luciferase reporter gene qHTS assay in human keratinocytes (AID 1919969); further: nearly all actives have a fitted effect of over 35% in size; further: potency means the concentration at half of the fitted maximal effect
[3] = molecular target: KiSS-1 receptor (Homo sapiens) (UniProt Q969F8); experiment: Human kisspeptin (KISS1R) small molecule agonists, calcium flux assay in KISS1R-HEK293 cells (AID 1920064; active means well fitted curve in the direction sought with a large enough effect in the repeat runs; an effect the other way counts as inactive or inconclusive; further: potency means the concentration at half of the fitted maximal effect)
Method in brief: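 Calcium flux read-out: kinetic fluorescence at Ex/Em=480/540, 1 s intervals over 3 min, after pin-tool compound addition to dye-loaded KISS1R-HEK293 cells. Fifteen concentrations, triplicates.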

[4] = G protein-coupled receptor (GPCR) small molecule agonists, calcium flux assay: HEK293 wild type cell line counter screen (AID 1920065); further: potency means the concentration at half of the fitted maximal effect
Method in brief: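 Agonist mode; 18 h seeding at 37 C, 1 h dye load at 37 C; compounds pinned from DMSO, ATP as positive control; kinetic fluorescence 480/540 nm, 3 min, 1 s reads; 15 concentrations, triplicate.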

[5] = p53 small molecule agonists, cell-based qHTS assay with rat liver microsomes: qHTS cell viability counter screen (AID 1963580); further: nearly all actives have a fitted effect of over 45% in size
Method in brief: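 Cytotoxicity counter screen: intracellular ATP measured by CellTiter-Glo luminescence in the same wells as the beta-lactamase reporter read, on HCT-116 p53RE-bla cells exposed 16 h at 37 C to compounds with rat liver microsomes and NADPH, each 0.5 mg/mL final.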

[6] = p53 small molecule agonists, cell-based qHTS assay: qHTS cell viability counter screen (AID 1963581); further: nearly all actives have a fitted effect of over 45% in size
Method in brief: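 Cytotoxicity read-out: ATP-based luminescence (CellTiter-Glo, 30 min RT) measured in the same wells as the p53 reporter assay, HCT-116 p53RE-bla cells, 16 h compound exposure at 37 C.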

[7] = molecular target: Beta-2 adrenergic receptor (Homo sapiens) (UniProt P07550); experiment: Adrenergic beta2 receptor (ADRB2) small molecule antagonists, cell-based qHTS assay (AID 1963592); further: series mostly up to about 92 µM; nearly all actives have a fitted effect of over 50% in size
Method in brief: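 Assay format: CHO-ADRB2 cells, 18-20hr seeding at 37C/5% CO2, then compound plus 1nM isoproterenol agonist mix for 0.5hr RT. Homogeneous time-resolved fluorescence cAMP detection after 1hr, expressed as 665/615 nm ratio.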

[8] = molecular target: Beta-2 adrenergic receptor (Homo sapiens) (UniProt P07550); experiment: Adrenergic beta2 receptor (ADRB2) small molecule agonists, cell-based qHTS assay (AID 1963593);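 further: CHO cells stably overexpressing human ADRB2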
Method in brief: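 CHO cells stably over-expressing ADRB2 were plated overnight at 37C, then dosed with compounds plus a stimulation mix containing 100uM IBMX and 25uM Ro-20-1724 for 0.5hr at room temperature. cAMP was measured by HTRF competition, 1hr.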

[9] = molecular target: D(2) dopamine receptor (Homo sapiens) (UniProt P14416); experiment: Dopamine D2 receptor (DRD2) small molecule agonists, cell-based qHTS assay (AID 1963594); further: nearly all actives have a fitted effect of over 35% in size
Method in brief: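 HEK293 cells stably expressing human DRD2, pre-treated with PDE inhibitor Ro20-1724 (0.1 mM final) and compound 10 min at room temperature, then stimulated with NKH477 (200nM […]) for 30 min. cAMP read by HTRF (665/620 nm).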

[10] = molecular target: D(2) dopamine receptor (Homo sapiens) (UniProt P14416); experiment: Dopamine D2 receptor (DRD2) small molecule antagonists, cell-based qHTS assay (AID 1963595; active means well fitted inhibition curve with a large enough effect in the signal ratio in the repeat runs, with a control signal flat; the % refers to the signal ratio)
Method in brief: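 HEK293 cells stably expressing DRD2, preincubated with 0.1 mM Ro20-1724 and compounds 10 min, were stimulated with 200 nM NKH477 plus 12 nM quinpirole for 30 min at room temperature; cAMP measured by HTRF (665/620 nm).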

[11] = p53 small molecule agonists, cell-based qHTS assay with human liver microsomes (AID 1963577);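 further: p53 response element beta-lactamase reporter cells with liver microsomes plus NADPH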
Method in brief: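 Steps: plate p53RE-bla cells, incubate 5 h at 37 C; add compound in DMSO; add microsomes (0.5 mg/mL final) and NADPH (0.5 mg/mL final); incubate 16 h at 37 C; add LiveBLAzer, 2 h RT; read fluorescence.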

[12] = p53 small molecule agonists, cell-based qHTS assay with rat liver microsomes (AID 1963578)
Method in brief: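 Metabolic activation is supplied by rat liver microsomes with NADPH (each 0.5 mg/mL final). p53RE-bla cells incubate with compound 16 h at 37 C; reporter activity is measured by LiveBLAzer fluorescence.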

[13] = p53 small molecule agonists, cell-based qHTS assay (AID 1963582; active means well fitted activation curve with a large enough effect in the signal ratio in the repeat runs, not every such curve was filed as active; the % refers to the signal ratio)
Method in brief: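 Fluorescence intensity read-out of a beta-lactamase reporter under a p53 response element. Cells were exposed to DMSO-dissolved compounds for 16 h at 37 C, then developed with FRET substrate for 2 h at RT.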

[14] = molecular target: 5-hydroxytryptamine receptor 2A (Homo sapiens) (UniProt P28223); experiment: 5-hydroxytryptamine receptor 2A (HTR2A) small molecule antagonists, cell-based qHTS assay (AID 1963586); further: nearly all actives have a fitted effect of over 45% in size
Method in brief: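 CHO cells stably expressing human HTR2A were plated for 18 h at 37 C, then loaded with calcium dye for 1 h. Compounds were preincubated 5 min at room temperature before DOI (4 nM solution) was added. Kinetic fluorescence was read for 3 min.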

[15] = molecular target: 5-hydroxytryptamine receptor 2A (Homo sapiens) (UniProt P28223); experiment: 5-hydroxytryptamine receptor 2A (HTR2A) small molecule agonists, cell-based qHTS assay (AID 1963587); further: nearly all actives have a fitted effect of over 30% in size; further: potency means the concentration at half of the fitted maximal effect
Method in brief: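 CHO cells stably expressing human HTR2A, plated 18 h, loaded with calcium dye 1 h at 37 C. Agonist mode: compounds added and intracellular calcium fluorescence recorded kinetically for 2 min at 1 sec intervals.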

[16] = molecular target: Muscarinic acetylcholine receptor M1 (Homo sapiens) (UniProt P11229); experiment: Cholinergic receptor muscarinic 1 (CHRM1) small molecule antagonists, cell-based qHTS assay (AID 1963588); further: nearly all actives have a fitted effect of over 40% in size; further: potency means the concentration at half of the fitted maximal effect
Method in brief: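 Compounds were tested at 15 concentrations in three independent runs. Dye-loaded CHRM1-CHO cells were exposed 5 min at room temperature before stimulation by acetylcholine added at 50nM. Intracellular calcium was read kinetically on FDSS for 3 min.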

[17] = cAMP Responsive Elements (CRE) small molecule agonists, cell-based qHTS assay (AID 1963590)
Method in brief: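 Beta-lactamase reporter readout: LiveBLAzer B/G FRET substrate, 2 h at room temperature, added after 3 h compound treatment of CRE-bla HEK 293T cells at 37 C/5% CO2.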

[18] = cAMP Responsive Elements (CRE) small molecule antagonists, cell-based qHTS assay (AID 1963591; active means well fitted inhibition curve with a large enough effect in the signal ratio in the repeat runs, not every such curve was filed as active; the % refers to the signal ratio)
Method in brief: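 HEK293T CRE-bla; 18 h preincubation; compound pin-transfer; NKH477 0.25 uM final, 3 h, 37 C; LiveBLAzer FRET substrate 2 h RT.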

[19] = p53 small molecule agonists, cell-based qHTS assay with human liver microsomes: qHTS cell viability counter screen (AID 1963579); further: nearly all actives have a fitted effect of over 45% in size
Method in brief: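 After the 460/530 nm beta-lactamase read, CellTiter-Glo was added to the same wells and luminescence measured after 30 min at room temperature, giving viability of p53RE-bla cells treated 16 h with compounds plus microsomes and NADPH.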

[20] = molecular target: Muscarinic acetylcholine receptor M1 (Homo sapiens) (UniProt P11229); experiment: Cholinergic receptor muscarinic 1 (CHRM1) small molecule agonists, cell-based qHTS assay (AID 1963589); further: nearly all actives have a fitted effect of over 35% in size; further: potency means the concentration at half of the fitted maximal effect
Method in brief: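 Calcium flux read-out: kinetic fluorescence at 1 sec intervals after pin-tool compound addition to dye-loaded CHRM1-CHO cells (human M1). Agonist mode; 15 concentrations tested in triplicate independent runs.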
On the % scale 0 is the no-effect control and ±100 the full control effect.

Chain of Muscarinic acetylcholine receptor M1 (Homo sapiens) (P11229 whole entry, looked up): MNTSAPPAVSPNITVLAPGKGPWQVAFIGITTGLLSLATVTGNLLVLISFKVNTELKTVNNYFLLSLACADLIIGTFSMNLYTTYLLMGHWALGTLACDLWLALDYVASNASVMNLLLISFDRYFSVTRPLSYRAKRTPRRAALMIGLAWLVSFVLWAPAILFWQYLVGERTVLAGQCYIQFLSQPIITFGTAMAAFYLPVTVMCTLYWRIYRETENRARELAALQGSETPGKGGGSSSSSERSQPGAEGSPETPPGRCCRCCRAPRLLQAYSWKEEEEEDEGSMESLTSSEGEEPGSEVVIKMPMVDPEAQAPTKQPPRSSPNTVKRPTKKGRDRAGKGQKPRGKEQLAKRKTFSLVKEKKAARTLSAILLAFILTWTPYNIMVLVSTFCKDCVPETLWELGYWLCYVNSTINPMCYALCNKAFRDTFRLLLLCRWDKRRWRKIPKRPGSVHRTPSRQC
Chain of D(2) dopamine receptor (Homo sapiens) (P14416 whole entry, looked up): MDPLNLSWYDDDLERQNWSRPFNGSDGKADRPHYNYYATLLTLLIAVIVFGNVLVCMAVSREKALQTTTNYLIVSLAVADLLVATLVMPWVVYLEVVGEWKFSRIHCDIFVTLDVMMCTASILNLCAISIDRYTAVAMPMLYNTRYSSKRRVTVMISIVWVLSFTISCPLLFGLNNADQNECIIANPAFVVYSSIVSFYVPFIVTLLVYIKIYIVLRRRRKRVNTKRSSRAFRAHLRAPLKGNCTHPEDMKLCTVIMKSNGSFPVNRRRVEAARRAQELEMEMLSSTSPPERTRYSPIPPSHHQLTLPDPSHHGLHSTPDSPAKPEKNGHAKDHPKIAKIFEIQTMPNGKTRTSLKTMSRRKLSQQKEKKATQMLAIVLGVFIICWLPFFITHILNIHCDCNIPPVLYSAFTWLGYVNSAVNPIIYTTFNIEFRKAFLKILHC
Chain of Beta-2 adrenergic receptor (Homo sapiens) (P07550 whole entry, looked up): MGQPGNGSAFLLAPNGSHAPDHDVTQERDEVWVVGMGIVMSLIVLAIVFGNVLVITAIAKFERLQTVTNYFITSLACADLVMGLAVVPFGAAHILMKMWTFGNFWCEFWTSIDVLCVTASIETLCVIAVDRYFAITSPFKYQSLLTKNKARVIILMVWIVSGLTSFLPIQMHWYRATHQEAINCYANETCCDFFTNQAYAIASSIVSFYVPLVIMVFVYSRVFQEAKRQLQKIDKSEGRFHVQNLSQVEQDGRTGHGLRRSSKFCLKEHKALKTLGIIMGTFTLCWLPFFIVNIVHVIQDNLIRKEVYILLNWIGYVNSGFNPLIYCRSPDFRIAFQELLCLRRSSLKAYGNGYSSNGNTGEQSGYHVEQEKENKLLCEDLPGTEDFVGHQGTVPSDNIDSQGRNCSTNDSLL
Chain of 5-hydroxytryptamine receptor 2A (Homo sapiens) (P28223 whole entry, looked up): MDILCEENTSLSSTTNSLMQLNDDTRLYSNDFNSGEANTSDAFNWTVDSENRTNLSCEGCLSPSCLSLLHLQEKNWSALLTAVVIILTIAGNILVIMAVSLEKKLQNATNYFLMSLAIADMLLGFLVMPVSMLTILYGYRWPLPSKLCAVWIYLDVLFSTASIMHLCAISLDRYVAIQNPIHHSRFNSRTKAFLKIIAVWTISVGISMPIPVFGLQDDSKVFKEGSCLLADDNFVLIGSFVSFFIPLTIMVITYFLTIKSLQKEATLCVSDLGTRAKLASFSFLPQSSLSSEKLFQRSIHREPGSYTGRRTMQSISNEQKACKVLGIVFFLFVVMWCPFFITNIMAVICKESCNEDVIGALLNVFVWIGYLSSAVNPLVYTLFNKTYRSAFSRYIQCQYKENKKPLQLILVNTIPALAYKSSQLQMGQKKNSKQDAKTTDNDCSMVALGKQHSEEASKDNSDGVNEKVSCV
Chain of KiSS-1 receptor (Homo sapiens) (Q969F8 whole entry, looked up): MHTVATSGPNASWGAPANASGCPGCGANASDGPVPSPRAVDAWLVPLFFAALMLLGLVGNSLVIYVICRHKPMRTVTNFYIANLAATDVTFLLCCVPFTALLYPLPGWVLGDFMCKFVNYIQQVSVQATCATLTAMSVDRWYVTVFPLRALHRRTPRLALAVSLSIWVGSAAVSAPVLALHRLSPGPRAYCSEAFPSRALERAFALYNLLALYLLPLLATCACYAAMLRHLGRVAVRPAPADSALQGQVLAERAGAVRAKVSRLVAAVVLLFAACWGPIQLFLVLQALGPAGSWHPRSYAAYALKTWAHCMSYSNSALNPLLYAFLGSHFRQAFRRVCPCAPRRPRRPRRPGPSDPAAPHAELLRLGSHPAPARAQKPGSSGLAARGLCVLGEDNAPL

O=C1OC2(c3ccc(O)cc3Oc3cc(O)ccc32)c2ccccc21
inactive: Potency [2] | Potency [5] | Potency [6] | Potency [7] | Potency [8] | Potency [9] | Potency [10]
active: Potency [1] 9.44 µM | Potency [3] 550 nM and 2.39 µM | Potency [4] 1.74 µM and 3.38 µM

C[Si](C)(C)Cl
inactive: Potency [1] | Potency [2] | Potency [3] | Potency [4] | Potency [11] | Potency [12] | Potency [5] | Potency [6] | Potency [13] | Potency [14] | Potency [15] | Potency [16] | Potency [17] | Potency [18] | Potency [7] | Potency [8] | Potency [9]

NCCNCCNCCNCCN
inactive: Potency [1] | Potency [2] | Potency [3] | Potency [4] | Potency [19] | Potency [5] | Potency [6] | Potency [14] | Potency [15] | Potency [16] | Potency [20] | Potency [17] | activity change, negative = inhibition [18] -9.22% [at 8.39 µM] | Potency [7] | Potency [9] | Potency [10]

CCOc1ccc2c(c1)C(C)=CC(C)(C)N2
active: Potency [2] 68.2 µM and 68.6 µM
inactive: Potency [1] | Potency [4] | Potency [11] | Potency [19] | Potency [5] | Potency [6] | Potency [13] | Potency [14] | Potency [16] | Potency [17] | Potency [9]
54.7 µM (active) and inactive: Potency [15] | Potency [20]

NC(=O)NNc1ccccc1
inactive: Potency [1] | Potency [3] | Potency [4] | Potency [11] | Potency [12] | Potency [19] | Potency [5] | Potency [6] | Potency [13] | Potency [14] | Potency [15] | Potency [20] | Potency [17] | Potency [18] | Potency [7] | Potency [8] | Potency [9] | Potency [10]

O=c1n(CCCN2CCN(c3cccc(Cl)c3)CC2)nc2ccccn12
inactive: Potency [1] | Potency [3] | Potency [4] | Potency [11] | Potency [12] | Potency [19] | Potency [5] | Potency [6] | Potency [13] | Potency [17] | Potency [18] | Potency [7] | Potency [9]

CCCOCCO
inactive: Potency [1] | Potency [3] | Potency [4] | Potency [11] | Potency [12] | Potency [19] | Potency [5] | Potency [6] | Potency [13] | Potency [14] | Potency [15] | Potency [20] | Potency [17] | Potency [18] | Potency [7] | Potency [8] | Potency [9] | Potency [10]
inactive and 12.5 nM (active): Potency [16]

O=C(Nc1ccc([N+](=O)[O-])cc1)Nc1ccc([N+](=O)[O-])cc1 (tested in a mixture with another compound)
inactive: Potency [1] | Potency [3] | Potency [4] | Potency [11] | Potency [12] | Potency [19] | Potency [5] | Potency [6] | Potency [13] | Potency [14] | Potency [15] | Potency [16] | Potency [20] | Potency [17] | Potency [18] | Potency [8] | Potency [9] | Potency [10]
